SMILES strings stand for the structures. Among all 290,000 compounds or so, about 670 (0.23%) were called active. Many of the other results were omitted from the sample, so actives are more common in it than they were. A number with no mark means an inactive call.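 How the source made its calls: active means inhibition above a per-plate limit of that plate's mean compound inhibition plus 3 SD (cut at about 60% in these data); inactive means the rest.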

This assay in a line: suppression of KLF5 promoter-driven luciferase – DLD-1 cells, luminescence, primary screen (AID 1700).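 Further: 0% = DMSO wells and 100% = LY294002 at 200 µM; higher means less KLF5 promoter-driven luciferase light.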 To be noted: DLD-1 KLF5 promoter-luciferase reporter, at 5 µM, hits give high values. On the technique in general: A reporter such as luciferase makes a cellular process visible.
With `COc1ccc(/C=C(\C#N)c2c[nH]c3ccccc23)cc1`, the inhibition is 62.4% (active).

Consider `Cc1c(NC(=O)CSCc2ccccc2)cccc1C(=O)O`, for which the inhibition was -44.3%.

For the compound `CC[C@H]1CN2CCc3cc(OC)c(OC)cc3[C@@H]2C[C@@H]1C[C@H]1NCCc2cc(OC)c(OC)cc21`, the inhibition was 106% (active).

In the case of `O=C(NCCc1ccc(Cl)cc1)C1CCCN1C(=O)NCc1ccccc1` (centres undefined), the inhibition was -14.2%.

Regarding `COc1ccc(Nc2cc(Cl)ccc2C(=O)O)cn1`, the inhibition was -11.6%.

In the case of `Cc1nn2c(c1-c1ccccc1)N=C(c1ccco1)CC2c1ccccc1` (centres undefined), the inhibition is -26.4%.

`CCN(CC)N=Nc1cccc(NC(C)=O)c1`: the inhibition was -51.2%.

With `COc1ccc(S(=O)(=O)N(CC(=O)N/N=C/c2ccc(C(=O)O)cc2)Cc2ccccc2)cc1OC`, the inhibition is 5.79%.

For the compound `O=C(NCc1cc(F)cc(C(F)(F)F)c1)C1CCC(=O)N(C2CCCC2)C1` (centres undefined), the inhibition was 11.8%.

In the case of `CCCCCCn1c(CN2CCCCC2)nc2c1c(=O)n(C)c(=O)n2C`, the inhibition is 0.95%.

On to `Cc1ccc(-c2cn3cc(C)ccc3n2)cc1`, for which the inhibition is 81% (active).

Regarding `Cc1ccc(C)c(N2CCN(C(=O)CCCn3c(=O)c4cccn4c4cccnc43)CC2)c1`, the inhibition was 5.08%.

For `O=C(CCNC(=O)C1CCN(S(=O)(=O)c2ccccc2)CC1)NC1CC1`, the inhibition was -34.7%.

As to `COc1cc(NC(=O)C2=C(C)OCCS2)c(Cl)cc1C(=O)NCCN1CCN(C)CC1`, the inhibition was -25.5%.

For `CCN1C(=NCCc2cccnc2)N[C@@H](c2ccccc2)C(C(=O)OC)=C1C`, the inhibition is -22%.

`N#CCSc1nc(-c2ccccc2)nc2ccc(F)cc12`: the inhibition is -32.8%.

For `O=C1CCC(C(=O)N2CCN(c3ccccc3Cl)CC2)CN1CC1CCCCC1` (centres undefined), the inhibition is -15.8%.

`CN(NC(=O)c1ccccc1)c1nc2ccccc2nc1C(F)(F)F`: the inhibition was -18.5%.

With `C=CCc1ccccc1OCC(=O)N/N=C/c1ccccc1OCC`, the inhibition is -10.7%.

For `CC(C)Oc1ccc(/C=N/NC(=O)c2nnn(-c3nonc3N)c2CN(C)C2CCCCC2)cc1`, the inhibition was -15.7%.

Turning to `COc1ccc(NC(=O)/C(Cl)=C(/Cl)S(=O)Cc2ccc(C)cc2)cn1` (centres undefined), the inhibition is 89% (active).

`CCNC(=O)CCc1nc(-c2ccc(C)cc2)no1`: the inhibition is -43.2%.

In the case of `Cc1cccc(C(=O)NCCCN(C)CCCNC(=O)c2cccc(C)c2)c1`, the inhibition was -59.8%.

Turning to `C/C(=N\Nc1nncc2ccccc12)c1ccc(Cl)c([N+](=O)[O-])c1`, the inhibition was -127%.

`O=C1CSc2ccc(S(=O)(=O)NCc3ccccc3)cc2N1`: the inhibition was 11.2%.

Turning to `CCc1ccc(/C=N/NC(=O)c2nnn(-c3nonc3N)c2CN2CCc3ccccc32)cc1`, the inhibition is 9.12%.

As for `CCOC(=O)CSC1=C(C#N)C(c2ccco2)C(C(=O)OCc2ccccc2)=C(C)N1` (centres undefined), the inhibition was -11.8%.

`Cc1ccc(CSc2nsc(C)c2C#N)cc1`: the inhibition is -19.4%.

Regarding `CC(C)CCn1c(=O)c2c(nc3n2CCCN3Cc2ccccc2)n(C)c1=O`, the inhibition was -4.63%.

For `COc1ccc(NC(=O)CCNC(=O)Cn2cnc3sc4c(c3c2=O)CCCC4)cc1OC`, the inhibition is -21.6%.

Regarding `CCOC(=O)c1cnc(-n2nc(C)cc2C)nc1Nc1cccc(C(C)=O)c1`, the inhibition is -11.5%.

Consider `Oc1cccc(/C=N/Nc2ccc(Cl)nn2)c1O`, for which the inhibition was 84.3% (active).

As to `Cc1ccc(-c2cc(=O)c3ccc(Cl)cc3[nH]2)cc1`, the inhibition is -4.81%.

Turning to `CCOc1cc(C(=O)N2CCc3cc(OC)c(OC)cc3C2)ccc1OC(F)F`, the inhibition is 73.9% (active).

Take `CS(=O)(=O)c1ccc2nnn(OCC(=O)Nc3cccc(C#N)c3)c2c1`: the inhibition is -3.59%.

With `COc1ccc2[nH]cc(CCN3C(=O)c4ccc(C(=O)O)cc4C3=O)c2c1`, the inhibition was -177%.

Consider `CCCCNC(=O)c1cn(CC)c2cc(N3CCN(C(=O)c4ccco4)CC3)c(F)cc2c1=O`, for which the inhibition is -2.76%.

For the compound `CCC(=O)N(CCc1ccccc1)Cc1cc2cc(C)ccc2[nH]c1=O`, the inhibition was -35.9%.

Turning to `CC(=O)c1ccc(N2Cc3ccccc3C2)cc1`, the inhibition was -125%.

`COCC(=O)N=Nc1c(O)[nH]c2ccccc12`: the inhibition is 6.53%.

In the case of `Cc1ccc(S(=O)(=O)N(Cc2ccccc2)c2ccccn2)cc1[N+](=O)[O-]`, the inhibition was -20.6%.

`O=C(NCc1ccccc1)C(c1ccccc1)N(C(=O)c1csnn1)c1ccc(F)cc1` (centres undefined): the inhibition was -8.26%.

As to `COc1ccc(S(=O)(=O)n2nc(C)c(S(=O)(=O)N3CCOCC3)c2C)cc1`, the inhibition is -33.4%.

For the compound `COc1ccc2[nH]cc(/C=C(/C#N)S(=O)(=O)c3ccccc3)c2c1`, the inhibition is -24.4%.

On to `CCOC(=O)C(C)Sc1nc2ccccc2c(=O)n1CC1CCCCC1` (centres undefined), for which the inhibition is -3.75%.

Consider `CCOc1ccc(C2C3=C(CCCC3=O)N(CC(=O)O)C3=C2C(=O)CCC3)cc1`, for which the inhibition was 0.17%.

Turning to `Cc1ccc(-c2cc(=O)c3ccc(F)cc3[nH]2)cc1`, the inhibition is 9.96%.

Turning to `CCOc1cc(/C=C2\C(=N)N3N=C(C)SC3=NC2=O)ccc1OCCOc1ccccc1`, the inhibition was -24.1%.

On to `O=c1[nH]cccc1-c1nc2ccccc2n1Cc1ccc(Cl)cc1`, for which the inhibition is -29.9%.

As to `CCN1CCCC1CNC(=O)c1cc2cc(OC)c(OC)cc2[nH]1` (centres undefined), the inhibition is -5.17%.

For `CCOC(=O)CSC1=C(C#N)C(c2sccc2C)CC(=O)N1` (centres undefined), the inhibition was 63.2% (active).

As for `CCOc1ccc(S(=O)(=O)Nc2ccc(OC)nc2)cc1`, the inhibition was -32.8%.

Turning to `CCCCC[C@H]1CN(C2CCCCC2)C(=O)[C@@H]1CC(=O)NCc1ccc(OC)cc1`, the inhibition is -12.3%.

With `CC1CCN(C(=O)Cn2nnnc2CN2CCOCC2)CC1`, the inhibition was -8.54%.

As for `CCn1c(SCC(=O)Nc2nccs2)nnc1-c1ccco1`, the inhibition was -15.7%.

With `CN(CCO)c1ccc(/C=N/Nc2nncc3ccccc23)cc1`, the inhibition is 68.3% (active).

For the compound `Cc1ccn2c(=O)c(C(=O)NCCC3=CCCCC3)c(O)nc2c1`, the inhibition is 2.41%.

As to `CCOc1ccccc1NC(=O)Cn1nnc(C(=O)NCc2cccs2)c1N`, the inhibition is 72.7% (active).

As to `Cc1cc(N/N=C\c2ccc(Br)cc2)nc(-n2nc(C)cc2C)n1`, the inhibition was 3.64%.

Consider `c1ccc(-n2nc3ccccc3n2)cc1`, for which the inhibition was -2.18%.

Regarding `CCc1ccc(OCC2c3cc(OC)c(OC)cc3CCN2C(C)=O)cc1` (centres undefined), the inhibition was -8.46%.

Take `Cc1ccc(CNC(=O)CCS(=O)(=O)c2ccc3c(c2)CC(C)N3C(=O)C2CC2)o1` (centres undefined): the inhibition is -9.9%.

For the compound `CCCCCCCCn1c2c(c(=N)c3c1CCC3)CCCC2`, the inhibition is 72.8% (active).

In the case of `CC(C)c1ccc(NC(=O)Cn2ncc3ccccc32)cc1`, the inhibition is -106%.

Turning to `COc1cc2c(cc1OC)CN(C(=O)c1cc(=O)c3ccccc3o1)CC2`, the inhibition was 37.6%.

Regarding `O=C(CSc1ccc(-c2ccccn2)nn1)Nc1ccccc1`, the inhibition was -2%.

As to `CCOC(=O)c1ccc(NC(=O)Cc2cccs2)cc1`, the inhibition is -60.6%.

`COc1cccc(-c2nc(CS(=O)CC(=O)NCc3ccc(F)cc3)c(C)o2)c1` (centres undefined): the inhibition was -11.1%.

On to `CN(c1cccc(NC(=O)c2ccc(CN3CCc4ccccc4C3)cc2)c1)S(C)(=O)=O`, for which the inhibition was -29.8%.

Consider `COc1ccccc1N1CCN(C(=O)c2cc(=O)c3cc(C)cc(C)c3o2)CC1`, for which the inhibition is 88.2% (active).

Consider `COc1cc(/C=N/Nc2nn3cnnc3c3ccccc23)cc(OC)c1OC`, for which the inhibition is -22.6%.

For `COc1cc2c(cc1O)[C@H](Cc1ccc(Oc3cc(C[C@@H]4NCCc5cc(OC)c(O)cc54)ccc3O)cc1)NCC2`, the inhibition is -7.79%.

On to `COc1ccccc1C(=O)NC(=S)NC12CC3CC(CC(C3)C1)C2`, for which the inhibition is -5.49%.

With `Cc1ccc(C(=O)NC23CC4CC(CC(C4)C2)C3)c(Cl)c1`, the inhibition is -45.4%.

`COC(=O)c1cccc(C(=O)N2CCCC(Nc3ccc4c(c3)OCCO4)C2)c1` (centres undefined): the inhibition is -10.2%.

With `CCOC(=O)C1CCN(C(=O)Cn2nc(C)c3c(C)n(-c4ccccc4)nc3c2=O)CC1`, the inhibition was -39.7%.

Regarding `CSc1ccc(/C=N\NC(=O)COc2ccc(Cl)cc2Br)cc1`, the inhibition is -9.23%.

Turning to `COc1cccc(/C=N/Nc2ccc(Cl)nn2)c1`, the inhibition was -91.5%.

Consider `CSc1nc(N(C)NC(=O)c2cccc(C)c2)c2ccccc2n1`, for which the inhibition is 83.5% (active).

With `COc1ccc(NC(=O)C(C)N2c3cccc4cccc(c34)S2(=O)=O)c(OC)c1` (centres undefined), the inhibition was -5.03%.

For the compound `O=S(=O)(c1cc(Cl)ccc1Cl)N1CCN(Cc2ccco2)CC1`, the inhibition is -4.75%.

In the case of `COc1cc(/C=C(\C#N)c2nc3ccccc3[nH]2)ccc1O`, the inhibition is -74.6%.

Regarding `Cn1c(=O)c2c(nc(NCCNC(=O)c3ccco3)n2Cc2ccccc2F)n(C)c1=O`, the inhibition is -15%.

`Cc1cc(=O)n2nc(N3CCC(C(=O)Nc4c(F)c(F)c(F)c(F)c4F)CC3)sc2n1`: the inhibition was 13.4%.

As for `NS(=O)(=O)c1ccc(CCNS(=O)(=O)c2cccc3cccnc23)cc1`, the inhibition is -50.1%.

For `COc1ccc(NC(=O)c2cc(-c3ccc(C)cc3)on2)cc1`, the inhibition is -28.2%.

For the compound `CCn1c(=S)sc2c(=O)n(CC(=O)Nc3cccc(Br)c3)c(C)nc21`, the inhibition was -3.48%.

`Cc1ccc2c(c1)N(S(=O)(=O)c1cc(-c3cc(C)no3)ccc1C)CCO2`: the inhibition is -37.9%.

With `Cc1ccc(-c2csc(NC3OC(=O)c4ccccc43)n2)cc1` (centres undefined), the inhibition is 9.97%.

Regarding `Cc1nnc(N/N=C/c2ccccn2)[nH]c1=O`, the inhibition was 2.56%.

`COc1ccccc1N1CCC(N2CCN(CC(C)(C)C)C(CCO)C2)CC1` (centres undefined): the inhibition is -23.1%.

On to `Cn1nccc1C(=O)NC1CCCc2c1cnn2-c1ccc(F)cc1F` (centres undefined), for which the inhibition was 64.7% (active).

For `Cn1cc(S(=O)(=O)Nc2ccc(Cl)cc2Cl)c(=O)n(C)c1=O`, the inhibition was -22.9%.

Regarding `O=C(CCn1nnnc1CN1CCOCC1)N1CCC(c2ccccc2Cl)C1` (centres undefined), the inhibition was -1.39%.

In general, inhibition refers to the drop in the measured response relative to a control, in per cent.

Values taken from PubChem BioAssay AID1700 (The Scripps Research Institute Molecular Screening Center, 2009).
